Compound activity (PubChem)
Pol iota inh: qHTS for Inhibitors of Polymerase Iota | Pol iota fluorescent replication assay, 10 min | Potency, µM (highest dose often 115 µM), for inactives: top-dose activity, negative = inhibition, most hits filed as inhibitors | 1% of 390,000 active; also: potency is read from the fitted curve at half-maximal effect
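Fluorescent replication assay read twice, at 0 min and 10 min after adding 50 nM (final) substrate. Enzyme (10 nM) and compounds were first incubated 15 min at room temperature; enzyme-free buffer wells were negative controls.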
POLK inh: qHTS for Inhibitors of Polymerase Kappa | DNA polymerase kappa (Homo sapiens), Q9UBT6 | purified Pol kappa, fluorescent DNA synthesis assay, 10 min | Potency, µM (series often up to 107 µM), without a hit: at the highest dose activity, negative = inhibition, most hits filed as inhibitors | 0.53% of 400,000 active; also: potency is read from the fitted curve at half-maximal effect; % is scaled to controls: 0 for no effect and ±100 for the full control effect
Target sequence (Q9UBT6 whole entry, looked up): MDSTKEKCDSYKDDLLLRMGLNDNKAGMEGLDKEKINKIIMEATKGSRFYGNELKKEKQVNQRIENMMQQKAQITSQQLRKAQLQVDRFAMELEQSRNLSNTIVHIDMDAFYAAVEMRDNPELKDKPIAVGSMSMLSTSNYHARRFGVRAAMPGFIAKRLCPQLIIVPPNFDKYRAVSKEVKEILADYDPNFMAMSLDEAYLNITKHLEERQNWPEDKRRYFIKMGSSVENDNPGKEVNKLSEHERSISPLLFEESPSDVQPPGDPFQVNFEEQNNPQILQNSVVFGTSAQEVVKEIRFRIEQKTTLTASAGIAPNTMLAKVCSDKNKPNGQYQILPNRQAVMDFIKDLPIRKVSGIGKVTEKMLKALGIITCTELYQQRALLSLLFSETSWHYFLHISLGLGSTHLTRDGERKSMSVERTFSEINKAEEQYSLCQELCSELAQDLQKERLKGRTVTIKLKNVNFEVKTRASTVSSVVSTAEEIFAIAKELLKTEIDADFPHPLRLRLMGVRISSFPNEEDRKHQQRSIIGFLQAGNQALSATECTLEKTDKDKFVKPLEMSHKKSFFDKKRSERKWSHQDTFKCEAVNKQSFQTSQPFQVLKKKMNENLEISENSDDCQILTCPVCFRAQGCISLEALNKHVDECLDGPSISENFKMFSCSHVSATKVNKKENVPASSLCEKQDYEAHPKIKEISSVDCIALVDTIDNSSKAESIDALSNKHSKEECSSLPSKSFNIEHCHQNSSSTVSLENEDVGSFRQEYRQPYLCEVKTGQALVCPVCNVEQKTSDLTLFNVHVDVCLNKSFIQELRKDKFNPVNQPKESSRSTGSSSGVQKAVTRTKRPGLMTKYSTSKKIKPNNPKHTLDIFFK
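Activity was followed as the change in fluorescence between reads at 0 and 10 min after starting the reaction with 50 nM substrate. Beforehand, 10 nM polymerase had been preincubated with compound for 15 min at room temperature.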
Pol eta inh: qHTS for Inhibitors of Polymerase Eta; DNA polymerase eta (Homo sapiens), Q9Y253; recombinant Pol eta, fluorescent DNA replication assay; Potency, µM (series often up to 114 µM), for the others: at the top dose activity change, negative = inhibition, usual class: inhibitors; 1.2% of 390,000 active; AID 588591, 2011; also: potency is read from the fitted curve at half-maximal effect; % is scaled to controls: 0 for no effect and ±100 for the full control effect
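Fluorescent replication assay: 50 nM final substrate added after a 15 min room-temperature compound preincubation with 10 nM enzyme. Signal taken at 0 min and again at 10 min.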
FEN1 inh: qHTS Assay for the Inhibitors of Human Flap endonuclease 1 (FEN1) | P39748 | Recombinant FEN1 flap cleavage, fluorescence, 15 min | Potency, µM (doses to about 114 µM), without a hit: at the top dose activity change, negative = inhibition, usual class: inhibitors | 0.35% of 390,000 active; also: potency is read from the fitted curve at half-maximal effect; % is scaled to controls: 0 for no effect and ±100 for the full control effect; nearly all actives have a fitted effect of over 65% in size
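Enzyme 10 nM, 15 min RT preincubation with compound; start with substrate 50 nM final; reads at 0 and 15 min; qHTS titration, four-parameter Hill fit.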
Pol beta inh-1: qHTS Assay for Inhibitors of DNA Polymerase Beta; P06746; Pol beta primer extension/strand displacement, fluorescence kinetic; Potency, µM (top dose mostly 114 µM), inactives show at the top dose activity change, negative = inhibition, actives largely listed as inhibitors; 1.3% of 340,000 active; also: potency is read from the fitted curve at half-maximal effect; % is scaled to controls: 0 for no effect and ±100 for the full control effect
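Preincubation: enzyme (10 nM) with compound, 15 min, RT. Reaction: substrate added to 50 nM final. Reads: 0 and 10 min. Analysis: normalized, Hill fit.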
WRN helicase inh: qHTS for Inhibitors of WRN Helicase. WRN helicase unwinding, fluorescent forked duplex, kinetic. Potency, µM (highest dose often 114 µM), without a hit: at the highest dose activity change, negative = inhibition, most hits filed as inhibitors. 0.46% of 360,000 active; also: potency is read from the fitted curve at half-maximal effect; % is scaled to controls: 0 for no effect and ±100 for the full control effect; nearly all actives have a fitted effect of over 55% in size
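Fluorescence dequenching readout, ex 525 nm/em 598 nm, kinetic mode: forked duplex DNA (100 nM final) with adjacent fluorophore and quencher unwound by WRN (20 nM final) with 2 mM ATP. Compound preincubation 15 min, room temperature.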
Pol beta inh-2: Inhibitors of DNA Polymerase Beta: Hit validation; shares compounds with Pol beta inh-1; Pol beta primer extension/strand displacement, fluorescence kinetic; Potency, µM, actives largely listed as inhibitors; 87% of 250 active; calls by dose curve; also: potency is read from the fitted curve at half-maximal effect
Klenow inh: Inhibitors of DNA Polymerase Beta: Hit Validation in Klenow Fragment Assay. shares compounds with Pol beta inh-1. activity change, negative = inhibition, % at 57.1 µM. Klenow exo- polymerase counter-screen, fluorescent DNA substrate. 250 tested, under 10 active. AID 540300, 2011
HIV RT inh: Inhibitors of DNA Polymerase Beta: Hit Validation in HIV-RT Assay | shares compounds with Pol beta inh-1 | HIV-1 RT polymerase activity, counter-screen | activity % (negative = inhibition, positive = activation), % at 57.1 µM | 250 tested, under 10 active | AID 540301, 2011
POLB inh gel: Inhibitors of DNA Polymerase Beta: Hit Validation in Radiolabeled Extension Assay | shares compounds with Pol beta inh-1 | inhibition, % at 10 µM | radiolabeled primer extension gel assay, phosphorimager | 91% of 110 active;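 active = inhibition at 10 µM of 30% or more; inconclusive = no clear call, values can overlap the other calls; inactive = inhibition at 10 µM under 30%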
The depositor's hits bear a star; u = inconclusive; x = no result given; [ ] = remark or other dose. In the library only some 2.4% were active in any assay of this set; here they are far more common. Unless noted, calls follow the shape of the dose curve; as a rule, active = well fitted curve in the direction sought with a large enough effect; inconclusive = small, poorly fitted or top-dose-only effect, or another doubt; inactive = no such curve, though single readings can be large; an effect the other way counts as inactive or inconclusive.

SMILES | Pol iota inh | POLK inh | Pol eta inh | FEN1 inh | Pol beta inh-1 | WRN helicase inh | Pol beta inh-2 | Klenow inh | HIV RT inh | others
COc1ccc(/C=C2\SC(N)=NC2=O)cc1 | 99.1% | -14.5% | -14.1% | -2.9% | -0.2% | -14.2% | x | x | x
Cc1cc(C)n2nc(SCc3cc(=O)oc4cc(O)ccc34)nc2n1 | x | x | x | x | 12.6µM* | x | 22.4* | -27.0 | 13.6 | POLB inh gel=83.8*
c1ccc(-c2[nH]ncc2-c2ccnc3ccccc23)nc1 | x | 7.9%[60.1 µM] | x | x | x | x | x | x | x
COc1ccc(Cc2nnc(NC(=O)Cc3cccs3)s2)cc1OC | u | 79.4µM* | 6.31µM* | -19.4% | 8.91µM* | u | u | -25.2 | 41.8
N#Cc1c2nc3ccccc3nc2n2cc(NC(=O)c3ccc(F)cc3)ccc12 | u | u | 35.5µM* | u | 6.31µM* | 20µM* | 10* | -19.3 | 0.4
O=C(COc1ccccc1C(=O)OCC(=O)N1CCOCC1)Nc1ccc(Br)cc1 | u | -7.9% | x | -30.7% | x | x | x | x | x
CCCn1ccc2c(OCC(=O)NCc3ccccc3Cl)cccc2c1=O | 26.3% | 1.1%[60.1 µM] | -17.0% | 3.5% | -1.7% | x | x | x | x
Cc1ccc2cccc(NC(=O)c3ccc(-c4cccc(Cl)c4Cl)o3)c2n1 | -10.3% | -1.5% | 6.8% | -9.2% | 19.5% | x | x | x | x
CCc1ccc(Nc2cc(C)nc3nc(Cc4ccc(Cl)cc4)nn23)cc1 | -4.1% | -24.4% | -9.2% | -6.9% | -6.5% | x | x | x | x
Cc1cccc(NC(=O)C(C)SCc2nc3sc(C)c(C)c3c(=O)[nH]2)n1 (stereo unspecified) | u | -5.3% | u | 7.5% | u | u | x | x | x
CCC(=O)N(CCC(c1ccco1)C(C)C)Cc1ccccc1 (stereo unspecified) | 136.6% | -8.4% | -22.5% | 14.5% | 3.0% | -8.6% | x | x | x
Cc1ccc(O)c(C(=O)c2cnn(C(=O)COc3ccc(Cl)cc3)c2)c1 | 14.2% | -2.7% | u | -10.1% | 5.62µM* | -17.4%[57.1 µM] | 14.1* | -12.7 | 16.4
Cn1nc([N+](=O)[O-])c(C(C#N)c2ccccn2)c(Cl)c1=O (stereo unspecified) | u | -17.9% | -2.7% | -8.9% | -3.1% | -18.6% | x | x | x
O=C(Nc1ccncc1)c1ccc(S(=O)(=O)Nc2ccccc2)cc1 | 36.1% | 3.1% | -15.4% | -5.7% | 74.1% | -1.2%[57.1 µM] | x | x | x
CC(C)CN(C(=O)COC(=O)c1cc2c(s1)CCC2)C1CCS(=O)(=O)C1 (stereo unspecified) | 20µM* | 39.8µM* | 3.55µM* | u | 12.6µM* | u | 22.4* | 9.1 | 7.0
COc1cc(NC(=O)c2cccs2)c(C(=O)OCC(=O)NCc2ccco2)cc1OC | u | 79.4µM* | 10µM* | -10.9% | 12.6µM* | u | 31.6* | 3.9 | 16.9
O=C(Nc1cc([N+](=O)[O-])ccc1O)c1cccc([N+](=O)[O-])c1 | 4.8% | -3.9% | -6.3% | 25.6% | -17.5% | -2.4% | x | x | x
Nc1[nH]c(=O)nc2nnsc12 | 0.4% | -5.1% | x | 4.5% | x | x | x | x | x
O=C(Cc1cccs1)Nc1nnc(SCc2cccc3ccccc23)s1 | 22.4µM* | 50.1µM* | u | 0.9% | 8.91µM* | -7.7%[11.6 µM] | 28.2* | -17.7 | 24.1 | POLB inh gel=71.0*
O=C(Nc1cc(S(=O)(=O)Nc2ccc(Cl)cc2)ccc1O)c1ccc(S(=O)(=O)N2CCCCCC2)cc1 | u | -20.5% | u | -9.9% | 5.62µM* | u | 22.4* | -16.2 | 10.7 | POLB inh gel=67.5*
Cc1sc(NC(=O)c2sc3nc4c(C)cccc4cc3c2N)c(C#N)c1C | u | -27.5% | 2.82µM* | -22.0% | 5.01µM* | u | 8.91* | -30.4 | 2.4
Cn1c(SCC(=O)Nc2ccc3nc(SCC(=O)N4CCCC4)sc3c2)nnc1-c1ccc(N)cc1 | 5.62µM* | 50.1µM* | u | -32.8% | 7.94µM* | u | 7.08* | 5.2 | 7.7
O=C(Nc1cccc([N+](=O)[O-])c1)c1cc2ccccc2cc1O | 44.7µM* | -27.5% | u | 5.3% | 17.8µM* | -22.3% | 28.2* | -7.8 | 27.0 | POLB inh gel=97.7*
Cc1ccc(S(=O)(=O)NCC(=O)N(CC(=O)NCC2CCCO2)Cc2ccccc2)cc1 (stereo unspecified) | 8.8% | -0.5% | -11.4% | 0.7% | -0.7% | -0.7% | x | x | x
COc1ccc(NC(=O)NNC(=O)COc2ccc3ccccc3c2)cc1OC | 2.2% | -13.3% | 4.9% | -5.6% | 1.5% | 7.2% | x | x | x
SMILES | Pol iota inh | POLK inh | Pol eta inh | FEN1 inh | Pol beta inh-1 | WRN helicase inh | Pol beta inh-2 | Klenow inh | HIV RT inh | others
COc1ccc(/C=C/C(=O)Nc2sc3c(c2C(N)=O)CCC(C)C3)cc1OC (stereo unspecified) | 16.4% | -0.2% | -14.9% | 0.9% | 5.6% | x | x | x | x
Cc1cc2[nH]c(=O)c(=O)[nH]c2cc1S(=O)(=O)N1CCN(c2cccc(C)c2C)CC1 | u | u | u | -0.3% | 11.2µM* | u | 28.2* | -4.0 | 11.8 | POLB inh gel=73.2*
O=C(O)c1ccc(-c2ccc(-c3ccccc3)cc2)s1 | x | x | x | x | 15.8µM* | x | 20* | -4.1 | 42.8
COc1ccc(NC(=S)Nc2ccc3nc(C)c(C)nc3c2)cc1 | 32.9% | -2.3% | -16.9% | 3.2% | 4.0% | 2.3% | x | x | x
CCCCCn1c(N)c(-c2nc3ccccc3o2)c2c([N+](=O)[O-])nn(C)c(=O)c21 | -1.9% | -12.3% | u | -1.3% | 1.41µM* | -31.2% | 11.2* | -14.0 | 7.8
CC(C)C(NC(=O)OCc1ccccc1)C(=O)OCC(=O)NCc1ccco1 (stereo unspecified) | u | u | 8.91µM* | -1.5% | 20µM* | u | u | -19.6 | 8.5 | POLB inh gel=83.6*
O=C(C[n+]1csc2ccccc21)c1cccc([N+](=O)[O-])c1 | -5.6% | 7.4% | x | -6.4% | x | x | x | x | x
O=C(Nc1ccc2cn[nH]c2c1)c1c(Cl)cccc1Cl | 15.8% | -9.1% | -9.7% | -7.8% | -8.5% | -5.8% | x | x | x
